Test results taken from the supplement of paper PMC11383364.
± gives the standard deviation of the averaged measurements.

Tested on: SUM149
Test: percent difference in area under dose-response curve of relative cell number, RPMI vs HPLM; higher = drug relatively more effective in HPLM than RPMI (negative = less effective in HPLM)
Conditions: treatment time: 72 h; dose range: 10-point, 1 nM to 20 µM; media compared: RPMI vs HPLM

| Structure (SMILES) | percent difference in area under dose-response curve [%] |
| --- | --- |
| CC/C(=C(\c1ccccc1)c1ccc(OCCN(C)C)cc1)c1ccccc1 [Tamoxifen_Citrate] | -4.18 |
| O=C(Nc1cccc(Cl)c1)Nc1ncc(CCNc2ncnc3ccsc23)s1 [SNS314_Mesylate] | -24.4 |
| Cc1ccc(C)c(Oc2ccncc2C(=O)N2CCN(C3CC3)c3ccccc32)c1 | -4.99 |
| O=C(Nc1cccnc1)N1CCC(Cc2cccc(Oc3ccc(C(F)(F)F)cn3)c2)CC1 | -4.77 |
| Cc1csc(-c2nnc(Nc3ccc(Oc4ncccc4-c4ccnc(N)n4)cc3)c3ccccc23)c1 | -35.1 |
| Cc1cc(=O)oc2c(C=O)c(O)ccc12 | 5.18 |
| CS(=O)(=O)N1CCc2c(-c3cnc(N)nc3)nc(N3CCOCC3)nc21 | -3.59 |
| Cc1cc(N2CCOCC2)cc2[nH]c(-c3c(NC[C@@H](O)c4cccc(Cl)c4)cc[nH]c3=O)nc12 | -6.07 |
| COc1cc(OC)c(/C=C/S(=O)(=O)Cc2ccc(OC)c(NCC(=O)O)c2)c(OC)c1 [Rigosertib] | -46.7 |
| Cn1cc(-c2ccc3c(c2)CCN3C(=O)Cc2cccc(C(F)(F)F)c2)c2c(N)ncnc21 | 4.03 |
| NC(=O)c1[nH]nc([C@@H]2O[C@H](CO)[C@@H](O)[C@H]2O)c1O [Pyrazofurin] | 5.89 |
| COc1ccc(S(=O)(=O)Nc2cccnc2Nc2ccc(O)cc2)cc1 | -6.35 |
| CCN(CC)C(=S)SSC(=S)N(CC)CC [Disulfiram] | -27.1 ± 6.8 |
| O=C1c2c(O)ccc(O)c2C(=O)c2c(NCCNCCO)ccc(NCCNCCO)c21 [Mitoxantrone] | -23.7 |
| CCCS(=O)(=O)Nc1ccc(F)c(C(=O)c2c[nH]c3ncc(-c4ccc(Cl)cc4)cc23)c1F [Vemurafenib] | 6.44 |
